From PubChem
A selection: hits, their analogues and other compounds. The true share with any hit is near 3.4%.
MITF primary – human MITF inhibition, primary screen. 0.91% of 650,000 active. inhibition, % at 2.6 µM. AlphaScreen MITF homodimerization, bead proximity signal. O75030; in the data active means inhibition above about 50%;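 further: 0% = vehicle wells with protein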
GPR151 activ – activates the human receptor GPR151; PathHunter beta-arrestin GPR151 cells, luminescence; activation, % at 11.2 µM; 1% of 650,000 active; in the data active means activation above about 4.9%;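 further: 0% = median of compound wells and 100% = cells with positive control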
FBW7 activator – human FBW7 E3 ligase activation, primary screen. Q969H0. AlphaScreen FBW7–phospho-cyclin E peptide binding, activator screen. normalized activity (activation), % at 26.1 µM. 0.13% of 650,000 active. AID 1259310; in the data active means normalized activity above about 1.9%;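 further: purified mutant Fbw7 with reduced substrate affinity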
Target sequence (Q969H0 whole entry, looked up): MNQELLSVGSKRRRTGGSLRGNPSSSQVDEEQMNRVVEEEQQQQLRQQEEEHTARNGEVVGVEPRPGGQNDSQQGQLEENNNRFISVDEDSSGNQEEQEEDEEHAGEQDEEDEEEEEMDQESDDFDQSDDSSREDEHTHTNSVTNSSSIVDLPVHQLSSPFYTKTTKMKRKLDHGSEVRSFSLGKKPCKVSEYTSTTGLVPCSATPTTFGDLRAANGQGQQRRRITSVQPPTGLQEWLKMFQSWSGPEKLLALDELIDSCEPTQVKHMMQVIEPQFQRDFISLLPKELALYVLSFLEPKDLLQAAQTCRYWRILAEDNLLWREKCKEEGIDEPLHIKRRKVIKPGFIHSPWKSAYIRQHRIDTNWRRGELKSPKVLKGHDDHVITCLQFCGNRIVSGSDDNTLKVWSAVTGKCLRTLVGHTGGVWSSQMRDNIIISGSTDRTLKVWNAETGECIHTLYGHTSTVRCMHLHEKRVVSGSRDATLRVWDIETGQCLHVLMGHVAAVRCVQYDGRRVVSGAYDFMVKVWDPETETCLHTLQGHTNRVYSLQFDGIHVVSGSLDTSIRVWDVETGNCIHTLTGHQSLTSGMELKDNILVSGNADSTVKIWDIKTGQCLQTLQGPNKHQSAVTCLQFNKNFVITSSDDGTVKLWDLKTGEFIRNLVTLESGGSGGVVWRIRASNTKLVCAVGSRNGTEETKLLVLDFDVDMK
TEAD-YAP block – TEAD-YAP interaction inhibition; HEK-TIYL cells, TEAD-Gal4/YAP UAS-luciferase luminescence; inhibition, % at 9.12 µM; 1.4% of 640,000 active; in the data active means inhibition above about 32%;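 further: 0% = median of test compound wells and 100% = reference inhibitor wells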
MITF confirm – confirmation of human MITF inhibitors | shares compounds with MITF primary | AlphaScreen MITF homodimerization, biotin/His-MITF beads | inhibition, % at 2.6 µM | 16% of 4,700 active | AID 1259372;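 active means inhibition above a cutoff derived from the DMSO control wells, cut at about 28% in these data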;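 further: 0% = MITF dimer wells with DMSO only; inhibitors lower the bead chemiluminescence by keeping MITF from dimerizing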
AlphaScreen DR – counter-screen: compounds optically interfering with AlphaScreen; shares compounds with MITF primary; AlphaScreen optical interference counterscreen, cell-free; IC50, µM; 6% of 480 active; call rule not given here
AS interf ctr – AlphaScreen optical interference, counter-screen; shares compounds with MITF primary; LysRS AlphaScreen counterscreen, signal interference, triplicate; inhibition, % at 2.6 µM; 7.6% of 4,700 active; AID 1259376;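 active means inhibition above a cutoff derived from the DMSO control wells, cut at about 30% in these data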
Starred values were filed as active, the others as inactive; · = no result shown.

SMILES	MITF primary	GPR151 activ	FBW7 activator	TEAD-YAP block	MITF confirm	AS interf ctr	others
COc1ccccc1OCCN1CCN(C)CC1	73*	1	0	-6	5	9
CCN1CCN(CCOc2ccccc2OCc2ccccc2)CC1	66*	-3	0	3	4	4
COc1ccccc1OCCOCCN1CC(C)OC(C)C1 (stereo not drawn)	27	-1	1	-7	·	·
Cn1cc(-c2nc(Nc3ccc(-n4cnc(N5CCOCC5)n4)cc3)ncc2F)cn1	-4	-1	0	22	·	·
COc1cc(OC)cc(C(=O)N2CCN(Cc3ccncc3)CC2)c1	84*	1	0	9	4	4
CCOc1cc(-c2ccc(I)o2)cc(=O)c2c(C)oc(C)c12	58*	-1	0	-2	37*	-2
CC(NCCCN(C)C)C(=O)NCc1ccco1 (stereo not drawn)	57*	1	0	-12	7	9
C=CCc1cccc(Cl)c1OCCCN1CCNCC1	53*	0	0	-5	6	7
O=C(Nc1ccc(F)c([N+](=O)[O-])c1)c1ccc(I)cc1	9	0	0	7	·	·
COc1cc(N2CCN(C(=O)c3ccc(OC)c(OC)c3)CC2)nc(C)n1	107*	0	0	8	-4	-8
COC(=O)c1ccc2c(c1)N(CC(N)=O)C(=O)CS2	-1	2	0	1	·	·
COc1ccccc1OCCNC(=O)c1cc(C(F)(F)F)cc(C(F)(F)F)c1	12	2	0	4	·	·
O=P(O)(O)C(Sc1ccc(Cl)cc1)P(=O)(O)O	96*	2	0	·	106*	-8	AlphaScreen DR=>6.5
O=C(O)COc1ccc(-n2cccc2)cc1	74*	-1	0	-1	50*	-4	AlphaScreen DR=>6.5
COc1cc(CN2CCN(Cc3ccc(OC)cc3OC)CC2)cc(OC)c1	70*	-1	0	-3	5	3
COCCCNc1nc(Nc2ccc(F)cc2)c2cnn(C)c2n1	12	0	1	-3	·	·
Cc1cc(C)c(C2C(C#N)=C(N)Oc3n[nH]c(C)c32)cc1CSc1ccc(Br)cc1 (stereo not drawn)	99*	1	-1	-10	-9	-9
CCOC(=O)N1CCN(C(=O)Cn2nnnc2CN2CCCCCC2)CC1	2	-1	0	-2	·	·
FC(F)(F)C1(C(F)(F)F)N=C(c2ccncc2)OC(c2ccco2)=N1	11	3	0	4	·	·
CCOc1ccc(/C=c2\sc3nc(=O)c(C)nn3c2=O)cc1OC	8	0	0	16	·	·
COc1cc(OC)c(OC)cc1CN1CCC(N2CC(C)OC(C)C2)CC1 (stereo not drawn)	89*	0	0	9	-8	-6
O=C(NC1CCCCCCC1)c1cc(F)c(F)cc1Cl	0	-1	0	-52	·	·
CCc1ccc(N2C(=O)C(Cl)=C(NC3CCCCC3)C2=O)cc1	64*	2	0	-4	-5	6
COc1ccc(CN2CCN(C(=O)c3ccncc3)CC2)c(OC)c1OC	51*	-1	0	-8	-2	-4
O=C(NNC(=S)Nc1ccc(Cl)c(Cl)c1)c1ccccn1	114*	0	-1	39*	110*	100*
SMILES	MITF primary	GPR151 activ	FBW7 activator	TEAD-YAP block	MITF confirm	AS interf ctr	others
CCC(CC)c1nc2c(c3c1[nH]c1ccccc13)C(=O)CC(C)(C)C2	-9	1	0	4	·	·
Cc1ccnc2nc(C(=O)Nc3nc(-c4ccccn4)cs3)nn12	65*	0	-1	1	59*	79*
Cc1cc(=O)[nH]c(NCCc2ccccc2)n1	6	0	0	8	·	·
O=C(Nc1ccccc1C(=O)O)c1cncc(Br)c1	57*	-4	0	-9	11	14
Cc1ccc(=O)n(C(C(=O)NC(C)c2ccccc2)C(=O)c2ccc(F)cc2)c1 (stereo not drawn)	1	0	0	1	·	·
COc1ccc(S(=O)(=O)NCC(c2ccc3c(c2)CCN3C)N2CCN(C)CC2)cc1 (stereo not drawn)	-6	0	0	8	·	·
O=C(CS(=O)(=O)c1ccccc1)Nc1nc(-c2ccc3ccccc3c2)cs1	-7	2	0	-8	·	·
Cc1cc(C)c(NC(=O)C(=O)NCCC(C)C)c(C)c1	-1	2	0	3	·	·
COc1ccc(OC)c(CN2CCN(Cc3ccc(F)cc3)CC2)c1	83*	0	0	2	37*	16	AlphaScreen DR=>6.1
COc1ccc(Br)cc1CN1CCCC(C(=O)N2CCCC2)C1 (stereo not drawn)	79*	1	0	0	-3	15
CC(O)CC(=O)NNC(=S)Nc1ccc(Cl)c(Cl)c1 (stereo not drawn)	-1	0	0	3	·	·
COc1ccc(C)cc1NC1CCCCC1	77*	2	0	-5	9	17
CCCNc1cc(-c2csc3ccccc23)nc(N)n1	3	0	0	5	·	·
Cc1cc(Br)ccc1NCc1ccccn1	67*	0	0	-12	-4	8
O=C(NNC(=O)c1cc(-c2ccco2)nc2ccccc12)NC1CCCCC1	87*	5	-1	3	91*	2	AlphaScreen DR=>6.5
Nc1c(C(=O)c2cccs2)sc2nc3c(c(-c4ccccc4Cl)c12)CCCC3	-10	-1	0	4	·	·
CC(=O)NCC(c1cccs1)S(=O)(=O)c1ccc(C)cc1 (stereo not drawn)	51*	1	1.9*	-7	60*	-8	AlphaScreen DR=>6.4
N#Cc1ccc(NC(=O)CSc2ccc(Br)cc2)cc1	-15	1	0	-8	·	·
O=C(CCc1ccccc1)Nc1nnc(-c2cccs2)s1	55*	1	0	0	0	12
CCOC(=O)C(=O)Nc1sc(C(=O)N2CCOCC2)c(C)c1C#N	71*	1	1	-2	-6	-2
CC(=O)Nc1ccc(NC(=O)c2cccc(Cl)c2)nc1	-5	3	0	-1	·	·
CN1CCCN(CC(=O)N2CCc3ccccc32)CC1	78*	1	-1	-4	4	5
CN(C)/C=C/C=C/C(=O)C1CCC/C(=C\C=C\N(C)C)C1=O (stereo not drawn)	70*	1	0	9	63*	-1	AlphaScreen DR=>6.5
Cc1nc2c(C(=O)NC3CCCCC3C)cnn2c(C)c1Cc1ccccc1Cl (stereo not drawn)	11	2	1	1	·	·
CCc1nc2ccccc2c(NC(=O)CN2CCN(CCO)CC2)c1C	69*	0	0	-1	7	10
COc1ccc(NC(=O)c2cc3nc(-c4ccc(OC)c(OC)c4)cc(C(F)(F)F)n3n2)cn1	2	-1	0	5	·	·
C#CCOc1ccc(C2C(C#N)=C(N)Oc3cc(O)ccc32)cc1OC (stereo not drawn)	19	3	0	-3	·	·
